Targets with a hit are over-represented here; the source holds about 8,800 in all. About 0.5% of all pairs of compound and target were hits.

Sequence of UniProt P14314 (P14314 whole entry, looked up): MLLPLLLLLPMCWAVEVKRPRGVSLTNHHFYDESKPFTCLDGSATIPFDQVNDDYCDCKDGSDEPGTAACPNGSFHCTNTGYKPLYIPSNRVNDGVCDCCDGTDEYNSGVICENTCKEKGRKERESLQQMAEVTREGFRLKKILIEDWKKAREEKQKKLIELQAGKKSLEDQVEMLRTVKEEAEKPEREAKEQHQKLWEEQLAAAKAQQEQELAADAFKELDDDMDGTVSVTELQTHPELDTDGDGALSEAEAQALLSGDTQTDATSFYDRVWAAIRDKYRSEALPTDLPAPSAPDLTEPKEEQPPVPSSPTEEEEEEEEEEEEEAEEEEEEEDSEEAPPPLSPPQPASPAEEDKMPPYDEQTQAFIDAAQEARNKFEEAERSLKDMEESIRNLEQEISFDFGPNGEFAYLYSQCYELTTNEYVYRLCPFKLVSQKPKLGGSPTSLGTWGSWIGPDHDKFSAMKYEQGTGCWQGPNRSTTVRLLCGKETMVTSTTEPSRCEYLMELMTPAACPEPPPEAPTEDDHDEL
Sequence of UniProt P31323 (P31323 whole entry, looked up): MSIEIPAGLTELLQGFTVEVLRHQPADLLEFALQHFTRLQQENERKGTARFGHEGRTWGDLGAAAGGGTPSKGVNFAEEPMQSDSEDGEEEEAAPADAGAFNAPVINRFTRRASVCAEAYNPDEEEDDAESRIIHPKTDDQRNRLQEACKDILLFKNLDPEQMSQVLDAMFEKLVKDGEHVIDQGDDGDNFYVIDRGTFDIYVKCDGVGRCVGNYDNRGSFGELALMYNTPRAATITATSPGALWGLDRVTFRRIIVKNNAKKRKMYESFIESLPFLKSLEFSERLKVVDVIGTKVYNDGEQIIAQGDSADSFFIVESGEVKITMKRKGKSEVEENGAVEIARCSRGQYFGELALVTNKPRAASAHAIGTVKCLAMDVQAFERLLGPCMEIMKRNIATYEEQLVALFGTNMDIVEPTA
Sequence of UniProt P27986 (P27986 whole entry, looked up): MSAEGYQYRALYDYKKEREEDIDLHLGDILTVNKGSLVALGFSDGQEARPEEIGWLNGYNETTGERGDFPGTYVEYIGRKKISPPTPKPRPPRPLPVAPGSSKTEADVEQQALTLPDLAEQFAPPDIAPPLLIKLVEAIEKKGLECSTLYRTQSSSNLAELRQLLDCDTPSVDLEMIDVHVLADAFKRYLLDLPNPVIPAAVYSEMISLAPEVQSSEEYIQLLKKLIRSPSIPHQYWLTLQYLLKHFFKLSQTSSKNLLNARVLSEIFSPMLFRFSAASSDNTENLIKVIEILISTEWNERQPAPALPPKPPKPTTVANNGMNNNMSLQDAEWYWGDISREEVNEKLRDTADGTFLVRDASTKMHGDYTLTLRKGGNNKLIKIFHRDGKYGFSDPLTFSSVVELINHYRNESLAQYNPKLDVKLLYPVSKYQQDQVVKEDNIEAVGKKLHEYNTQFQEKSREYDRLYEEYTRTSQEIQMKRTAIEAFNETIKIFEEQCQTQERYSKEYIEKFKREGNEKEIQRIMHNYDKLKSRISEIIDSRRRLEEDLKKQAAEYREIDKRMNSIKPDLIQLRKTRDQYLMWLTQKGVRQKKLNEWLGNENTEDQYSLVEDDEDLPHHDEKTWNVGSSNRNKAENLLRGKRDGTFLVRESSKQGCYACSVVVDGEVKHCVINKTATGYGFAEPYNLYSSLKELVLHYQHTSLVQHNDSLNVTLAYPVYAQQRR
Sequence of UniProt O94906 (O94906 whole entry, looked up): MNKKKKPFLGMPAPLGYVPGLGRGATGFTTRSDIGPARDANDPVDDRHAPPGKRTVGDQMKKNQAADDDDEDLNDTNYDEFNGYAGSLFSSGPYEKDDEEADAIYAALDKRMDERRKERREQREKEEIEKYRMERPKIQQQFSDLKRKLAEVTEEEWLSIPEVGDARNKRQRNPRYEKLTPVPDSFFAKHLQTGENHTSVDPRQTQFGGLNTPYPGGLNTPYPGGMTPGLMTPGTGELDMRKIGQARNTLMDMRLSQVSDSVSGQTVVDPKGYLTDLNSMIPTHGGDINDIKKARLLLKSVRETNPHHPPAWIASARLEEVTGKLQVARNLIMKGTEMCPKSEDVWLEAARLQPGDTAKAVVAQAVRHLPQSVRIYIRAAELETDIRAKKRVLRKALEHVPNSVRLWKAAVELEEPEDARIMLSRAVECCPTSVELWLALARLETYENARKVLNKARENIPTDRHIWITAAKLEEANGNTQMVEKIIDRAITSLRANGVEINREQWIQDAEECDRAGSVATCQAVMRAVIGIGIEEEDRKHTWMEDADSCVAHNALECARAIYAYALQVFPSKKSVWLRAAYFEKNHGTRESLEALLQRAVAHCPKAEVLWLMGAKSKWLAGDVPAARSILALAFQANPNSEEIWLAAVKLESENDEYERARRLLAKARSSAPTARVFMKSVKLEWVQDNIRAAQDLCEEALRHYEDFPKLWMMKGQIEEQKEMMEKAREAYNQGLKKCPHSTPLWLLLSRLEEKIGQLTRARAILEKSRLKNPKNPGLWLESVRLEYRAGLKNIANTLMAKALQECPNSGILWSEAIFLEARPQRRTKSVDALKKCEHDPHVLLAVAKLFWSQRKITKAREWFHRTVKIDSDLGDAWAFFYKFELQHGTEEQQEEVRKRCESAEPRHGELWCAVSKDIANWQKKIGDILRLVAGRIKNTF
Sequence of UniProt O94913 (O94913 whole entry, looked up): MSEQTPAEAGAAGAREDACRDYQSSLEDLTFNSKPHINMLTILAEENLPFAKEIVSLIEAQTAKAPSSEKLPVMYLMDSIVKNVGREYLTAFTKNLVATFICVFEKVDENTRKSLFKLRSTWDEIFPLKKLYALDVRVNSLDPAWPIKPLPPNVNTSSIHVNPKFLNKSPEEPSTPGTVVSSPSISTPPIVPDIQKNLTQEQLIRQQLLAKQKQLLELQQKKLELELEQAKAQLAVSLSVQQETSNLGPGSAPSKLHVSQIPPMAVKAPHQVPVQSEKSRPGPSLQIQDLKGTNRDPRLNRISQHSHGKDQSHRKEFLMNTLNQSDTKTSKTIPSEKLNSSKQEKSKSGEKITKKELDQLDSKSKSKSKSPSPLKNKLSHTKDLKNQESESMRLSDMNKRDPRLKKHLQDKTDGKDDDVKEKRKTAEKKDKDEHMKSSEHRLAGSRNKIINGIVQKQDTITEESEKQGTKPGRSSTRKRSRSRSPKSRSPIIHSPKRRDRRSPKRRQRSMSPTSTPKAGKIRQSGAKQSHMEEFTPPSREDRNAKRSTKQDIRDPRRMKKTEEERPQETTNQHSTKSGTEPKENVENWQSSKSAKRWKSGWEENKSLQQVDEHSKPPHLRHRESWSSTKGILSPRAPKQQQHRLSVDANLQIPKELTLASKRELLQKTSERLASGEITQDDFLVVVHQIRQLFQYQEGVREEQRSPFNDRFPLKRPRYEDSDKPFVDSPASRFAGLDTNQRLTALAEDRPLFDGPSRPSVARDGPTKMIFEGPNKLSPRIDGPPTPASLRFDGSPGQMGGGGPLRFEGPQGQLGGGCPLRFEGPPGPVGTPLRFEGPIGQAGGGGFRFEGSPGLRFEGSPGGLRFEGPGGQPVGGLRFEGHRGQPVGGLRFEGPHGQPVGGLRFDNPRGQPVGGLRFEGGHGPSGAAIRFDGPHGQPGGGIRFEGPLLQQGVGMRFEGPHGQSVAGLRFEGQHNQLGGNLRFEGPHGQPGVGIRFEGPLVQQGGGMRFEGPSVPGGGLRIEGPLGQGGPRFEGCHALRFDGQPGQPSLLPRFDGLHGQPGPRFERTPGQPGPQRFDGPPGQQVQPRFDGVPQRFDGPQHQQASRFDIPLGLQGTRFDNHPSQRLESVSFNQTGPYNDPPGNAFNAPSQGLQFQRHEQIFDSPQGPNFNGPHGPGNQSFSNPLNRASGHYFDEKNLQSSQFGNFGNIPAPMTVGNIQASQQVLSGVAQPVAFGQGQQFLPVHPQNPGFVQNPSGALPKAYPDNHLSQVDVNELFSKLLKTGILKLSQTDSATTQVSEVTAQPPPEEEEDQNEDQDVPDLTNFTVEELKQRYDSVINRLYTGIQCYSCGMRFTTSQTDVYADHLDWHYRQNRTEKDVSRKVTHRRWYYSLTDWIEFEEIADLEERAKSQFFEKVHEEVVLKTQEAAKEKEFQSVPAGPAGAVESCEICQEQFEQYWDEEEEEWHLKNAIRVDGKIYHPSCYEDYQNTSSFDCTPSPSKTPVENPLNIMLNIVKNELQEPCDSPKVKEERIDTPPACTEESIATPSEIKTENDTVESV
Sequence of UniProt Q9Y244 (Q9Y244 whole entry, looked up): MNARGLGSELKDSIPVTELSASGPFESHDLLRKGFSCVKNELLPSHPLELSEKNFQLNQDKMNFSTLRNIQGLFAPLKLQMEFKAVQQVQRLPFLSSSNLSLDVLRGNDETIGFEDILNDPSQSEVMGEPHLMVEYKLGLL
Sequence of UniProt Q8NAV1 (Q8NAV1 whole entry, looked up): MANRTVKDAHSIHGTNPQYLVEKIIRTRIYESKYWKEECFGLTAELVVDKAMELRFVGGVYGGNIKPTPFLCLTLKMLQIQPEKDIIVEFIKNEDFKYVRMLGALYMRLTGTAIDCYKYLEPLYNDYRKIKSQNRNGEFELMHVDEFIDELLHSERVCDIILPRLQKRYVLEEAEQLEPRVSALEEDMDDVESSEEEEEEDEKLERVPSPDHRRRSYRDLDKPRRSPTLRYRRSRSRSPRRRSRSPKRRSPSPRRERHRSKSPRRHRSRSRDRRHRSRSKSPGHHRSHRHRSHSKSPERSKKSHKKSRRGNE
Sequence of UniProt P48426 (P48426 whole entry, looked up): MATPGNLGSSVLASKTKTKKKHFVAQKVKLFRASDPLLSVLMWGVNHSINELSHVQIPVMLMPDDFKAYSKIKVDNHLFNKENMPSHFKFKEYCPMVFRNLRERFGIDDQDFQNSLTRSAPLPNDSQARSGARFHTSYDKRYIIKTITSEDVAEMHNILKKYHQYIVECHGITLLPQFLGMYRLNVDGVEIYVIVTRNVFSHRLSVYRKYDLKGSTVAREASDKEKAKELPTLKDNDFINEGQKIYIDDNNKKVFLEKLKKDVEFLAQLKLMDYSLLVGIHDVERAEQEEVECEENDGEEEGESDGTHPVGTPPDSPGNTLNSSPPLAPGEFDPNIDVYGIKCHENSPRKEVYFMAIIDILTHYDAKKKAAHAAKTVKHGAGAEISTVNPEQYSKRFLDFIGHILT

Compound in one assay: CN1CCC(CNc2ccc3ncc(-c4cccc(OC(F)(F)F)c4)n3n2)CC1
The assay is described as follows: log2 fold change, soluble protein after heating vs DMSO (PISA); higher = thermal stabilisation; K562 lysate, 10 uM; active = over 0.2 and 3.5 SD of the protein, either way, in both replicates (recomputed). The essentials: (§1)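 Values give the log-two fold change in thermal stability against solvent controls, from duplicates. Crude K562 extract at 1 mg/mL protein, made by dounce homogenisation in PBS pH 7.4 with 1 mM MgCl2, was treated with 10 μM compound for 30 min. After 3 min heating across 48°C-58°C, aliquots were pooled, adjusted to 0.5% NP-40 at 4°C and centrifuged at 21,000xg for 90 min. The supernatant was measured by TMTpro 16plex LC-MS/MS with channel sums equalised.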
For the target PCIF1 (UniProt Q9H4Z3), the log2 fold change was 0.011 (inactive).

For PEF1 (UniProt Q9UBV8), the log2 fold change is -0.043 (inactive).

With PMPCA (UniProt Q10713), the log2 fold change was 0.233 (inactive).

As for PPP4R2 (UniProt Q9NY27), the log2 fold change is 0.028 (inactive).

Turning to PLXNB2 (UniProt O15031), the log2 fold change was -0.019 (inactive).

As to PIK3R1 (UniProt P27986), the log2 fold change was 0.365 (active).

On to PTGR2 (UniProt Q8N8N7), for which the log2 fold change was 0.092 (inactive).

Take PFKFB4 (UniProt Q16877): the log2 fold change was 0.007 (inactive).

On to PFAS (UniProt O15067), for which the log2 fold change was 0.001 (inactive).

PRKAR2B (UniProt P31323): the log2 fold change was -0.26 (active).

For the target PGRMC1 (UniProt O00264), the log2 fold change is 0.071 (inactive).

In the case of PPP3CA isoform 2 (UniProt Q08209), the log2 fold change was -0.182 (inactive).

Turning to PUM1 isoform 3 (UniProt Q14671), the log2 fold change was -0.084 (inactive).

Turning to PPP1R14C (UniProt Q8TAE6), the log2 fold change was 0.017 (inactive).

Consider PRKCB isoform 2 (UniProt P05771), for which the log2 fold change was -0.077 (inactive).

Turning to PIP4K2A (UniProt P48426), the log2 fold change is 0.155 (inactive).

For the target POLR2B (UniProt P30876), the log2 fold change is 0.017 (inactive).

Consider PPP2R3C (UniProt Q969Q6), for which the log2 fold change is 0.115 (inactive).

Regarding PFKFB3 isoform 4 (UniProt Q16875), the log2 fold change is -0.046 (inactive).

PCF11 (UniProt O94913): the log2 fold change was -0.018 (inactive).

PRPF38A (UniProt Q8NAV1): the log2 fold change was 0.046 (inactive).

POMP (UniProt Q9Y244): the log2 fold change was -0.061 (inactive).

Regarding PRKD2 isoform 3 (UniProt Q9BZL6), the log2 fold change is -0.07 (inactive).

With PPIE (UniProt Q9UNP9), the log2 fold change is 0.143 (inactive).

As to POLR2F (UniProt P61218), the log2 fold change is -0.211 (inactive).

For PWP1 (UniProt Q13610), the log2 fold change is -0.039 (inactive).

For the target PLEKHA5 isoform 6 (UniProt Q9HAU0), the log2 fold change is -0.088 (inactive).

Regarding PHKB isoform 3 (UniProt Q93100), the log2 fold change was 0.138 (inactive).

Turning to PRKCSH (UniProt P14314), the log2 fold change was -0.003 (inactive).

Regarding PIK3R2 (UniProt O00459), the log2 fold change was 0.289 (inactive).

Consider PITRM1 isoform 2 (UniProt Q5JRX3), for which the log2 fold change is -0.048 (inactive).

With PIKFYVE (UniProt Q9Y2I7), the log2 fold change was 0.038 (inactive).

For the target PPIL3 (UniProt Q9H2H8), the log2 fold change was 0.021 (inactive).

With PTPN1 (UniProt P18031), the log2 fold change was -0.03 (inactive).

For the target PPME1 isoform 4 (UniProt Q9Y570), the log2 fold change is 0.008 (inactive).

As to PPM1H (UniProt Q9ULR3), the log2 fold change was 0.041 (inactive).

Consider PRPF6 (UniProt O94906), for which the log2 fold change was -0.049 (inactive).

In the case of PRRC2A (UniProt P48634), the log2 fold change is 0.008 (inactive).

Take PHKA1 (UniProt P46020): the log2 fold change was 0.079 (inactive).

Compound in a further assay: CN1CCN(CCOc2cc(OC3CCOCC3)c3c(Nc4c(Cl)ccc5c4OCO5)ncnc3c2)CC1 [saracatinib]
The assay is described as above. The essentials: as §1
On to PCIF1 (UniProt Q9H4Z3), for which the log2 fold change was -0.001 (inactive).

Turning to PEF1 (UniProt Q9UBV8), the log2 fold change is -0.025 (inactive).

With PMPCA (UniProt Q10713), the log2 fold change is -0.024 (inactive).

Regarding PPP4R2 (UniProt Q9NY27), the log2 fold change was -0.007 (inactive).

For PLXNB2 (UniProt O15031), the log2 fold change was 0.005 (inactive).

As for PIK3R1 (UniProt P27986), the log2 fold change was 0.025 (inactive).

As for PTGR2 (UniProt Q8N8N7), the log2 fold change is -0.021 (inactive).

In the case of PFKFB4 (UniProt Q16877), the log2 fold change is 0.077 (inactive).

In the case of PFAS (UniProt O15067), the log2 fold change is -0.013 (inactive).

With PRKAR2B (UniProt P31323), the log2 fold change is 0.007 (inactive).

With PGRMC1 (UniProt O00264), the log2 fold change is -0.017 (inactive).

For the target PPP3CA isoform 2 (UniProt Q08209), the log2 fold change is 0 (inactive).

Take PUM1 isoform 3 (UniProt Q14671): the log2 fold change is 0.039 (inactive).

As for PPP1R14C (UniProt Q8TAE6), the log2 fold change was -0.022 (inactive).

On to PRKCB isoform 2 (UniProt P05771), for which the log2 fold change is -0.023 (inactive).

PIP4K2A (UniProt P48426): the log2 fold change was 0.036 (inactive).

For the target POLR2B (UniProt P30876), the log2 fold change is 0.016 (inactive).

As for PPP2R3C (UniProt Q969Q6), the log2 fold change is 0.04 (inactive).

For the target PFKFB3 isoform 4 (UniProt Q16875), the log2 fold change was -0.024 (inactive).

Turning to PCF11 (UniProt O94913), the log2 fold change was -0.003 (inactive).

Consider PRPF38A (UniProt Q8NAV1), for which the log2 fold change is 0.004 (inactive).

As to POMP (UniProt Q9Y244), the log2 fold change is 0.056 (inactive).

As for PRKD2 isoform 3 (UniProt Q9BZL6), the log2 fold change was 0 (inactive).

With PPIE (UniProt Q9UNP9), the log2 fold change was -0.01 (inactive).

Consider POLR2F (UniProt P61218), for which the log2 fold change was -0.042 (inactive).

On to PWP1 (UniProt Q13610), for which the log2 fold change is 0.01 (inactive).

With PLEKHA5 isoform 6 (UniProt Q9HAU0), the log2 fold change is 0.027 (inactive).

Consider PHKB isoform 3 (UniProt Q93100), for which the log2 fold change is 0.019 (inactive).

Turning to PRKCSH (UniProt P14314), the log2 fold change was 0.011 (inactive).

As to PIK3R2 (UniProt O00459), the log2 fold change was -0.014 (inactive).

Take PITRM1 isoform 2 (UniProt Q5JRX3): the log2 fold change is -0.021 (inactive).

For PIKFYVE (UniProt Q9Y2I7), the log2 fold change is 0.054 (inactive).

Consider PPIL3 (UniProt Q9H2H8), for which the log2 fold change was 0.004 (inactive).

For PTPN1 (UniProt P18031), the log2 fold change is 0.022 (inactive).

Turning to PPME1 isoform 4 (UniProt Q9Y570), the log2 fold change is -0.01 (inactive).

With PPM1H (UniProt Q9ULR3), the log2 fold change was -0.062 (inactive).

With PRPF6 (UniProt O94906), the log2 fold change is 0.009 (inactive).

PRRC2A (UniProt P48634): the log2 fold change was 0.049 (inactive).

In the case of PHKA1 (UniProt P46020), the log2 fold change was -0.009 (inactive).
